# Measured values reported in PubChem BioAssay AID686978 (National Center for Advancing Translational Sciences (NCATS), 2013).
# The campaign covered roughly 420,000 compounds. About 64,000 (15%) were called active. Not shown: some 27% with an inconclusive outcome. The call rests on the fitted dose curve; in most records, active means well fitted inhibition curve with a large enough effect; inconclusive means small, poorly fitted or top-dose-only effect; inactive means flat fitted curve, though single readings scatter. These entries were drawn from the full list.
# Assay: qHTS for Inhibitors of human tyrosyl-DNA phosphodiesterase 1 (TDP1): qHTS in cells in absence of CPT; further: nearly all actives have a fitted effect of over 55% in size
# Settings: DT40 Tdp1-/- hTDP1 cells, no CPT, ATP luminescence, 48 h; activity change, negative = growth inhibition: at 46.2 µM (top of the series)
# Outline: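 Stably hTDP1-transfected Tdp1-null chicken DT40 cells were treated with library compounds minus camptothecin and grown for at least 48 hr at 37 °C, after which cellular ATP was quantified by luminescence.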
# On the % scale 0 is the no-effect control and ±100 the full control effect; potency means the concentration at half of the fitted maximal effect.
Compound,"activity change, negative = growth inhibition",Potency
CCOC(=O)C1CCCN(S(=O)(=O)c2ccc(-n3cnnn3)c(C)c2)C1 (stereo not given),-23.5% (inactive),–
O=C1NC[C@@H](CCCCN2CCN(CCc3ccc(O)cc3)C(=O)C2=O)N(CC2CCCCC2)C1=O,-13.4% (inactive),–
Cc1nn(Cc2ccccc2)c(C)c1CNC(=O)c1ccc(F)c(S(=O)(=O)N2CCOCC2)c1,-29.9% (inactive),–
Cc1csc(NC(=O)CSc2nnc(-c3cccnc3)o2)n1,4.46% (inactive),–
COc1ccccc1C(=O)NC(CCSC)C(=O)NNC(=O)c1ccccc1C (stereo not given),-3.37% (inactive),–
Cc1ccccc1NC(=O)c1c(NC(=O)c2ccccc2F)sc2c1CCC(C)C2 (stereo not given),-5.64% (inactive),–
CCCOc1ccc(C2c3c(oc4cc(C)c(C)cc4c3=O)C(=O)N2CCCN2CCOCC2)cc1 (stereo not given),-19.8% (inactive),–
CCC(C)[C@@H](C(=O)N1CCNCC1)n1cc(CCCCN)nn1 (stereo not given in full),-5.37% (inactive),–
COc1ccccc1OCCNC(=O)CCNC(=O)c1ccccc1Cl,4.86% (inactive),–
Cc1ccc2nc(NC(=O)C3CCN(S(=O)(=O)c4ccc5c(c4)oc(=O)n5C)CC3)sc2c1,–,14.6 µM (active)
CCS(=O)(=O)c1ccc2c(c1)N(S(=O)(=O)c1ccccc1)CC(C(=O)O)O2 (stereo not given),-5.4% (inactive),–
CCn1ccnc1CNC(=O)CC1C(=O)NCCN1CCCc1ccccc1 (stereo not given),9.87% (inactive),–
CCCN=C1N(C)C[C@@H]2[C@@H]3C(=O)N(Cc4ccccc4)C(=O)[C@@H]3[C@](C)(C(=O)OC)N12,2.25% (inactive),–
COc1ccc(C(=O)Oc2ccc(-c3nnco3)cc2)cc1S(=O)(=O)N1CCOCC1,-22.7% (inactive),–
COc1cccc(NC(=S)NCc2ccco2)c1,-17.3% (inactive),–
COC(=O)c1cc(C(=O)CSc2nc(C)cc(C)n2)ccc1O,-0.488% (inactive),–
CCOCCCNC(=O)C1(O)c2cc(Br)ccc2NC(=O)N1c1ccc(C)c(C)c1 (stereo not given),10.1% (inactive),–
O=C(Nc1ccnn1C1CCN(C/C=C/c2ccc(F)cc2)CC1)C1CCCC1,-24.1% (inactive),–
Nc1nc(SCC(=O)NNc2c(Cl)cc(Cl)cc2Cl)n[nH]1,-10% (inactive),–
O=C(O)C1CCN(C(=O)OCc2ccccc2)CC1,0.979% (inactive),–
CCCCCCn1cc(C(=O)O)c(=O)c2cc(F)c(N3CCCCC3)cc21,1.32% (inactive),–
CN(C)C(=O)c1cccc(-c2cnc3sc(NCc4ccc5c(c4)OCO5)nn23)c1,–,13 µM (active)
CC(C)NS(=O)(=O)c1ccc(OCC(=O)Nc2ccc3c(c2)OCCO3)cc1,-0.099% (inactive),–
COc1ccc(-n2nnnc2SCC(=O)Nc2ccccc2)cc1,-28.3% (inactive),–
CC(CO)N1CCS(=O)(=O)CC1 (stereo not given),-14% (inactive),–
COc1ccc(NC(=O)c2sc3nc(C)nc(N4CCN(c5ccccn5)CC4)c3c2C)c(OC)c1,–,11.6 µM (active)
Cc1ccc(/C=C2\SC(=S)N(CCC(=O)Nc3ccc(O)cc3)C2=O)cc1,-12.5% (inactive),–

Compound,"activity change, negative = growth inhibition",Potency
COCCCNC(NC(=O)c1ccc(OC)cc1)C(Cl)(Cl)Cl (stereo not given),-25.3% (inactive),–
COc1ccc(NC(=O)CCCC2CCCCC2)c(OC)c1,-16.4% (inactive),–
CC1(C(=O)NS(=O)(=O)c2cccc(F)c2)CCN1C(=O)Cc1cc(F)ccc1F (stereo not given),8.26% (inactive),–
Cc1ccc(O)c(CCc2ccccc2)n1,-26.2% (inactive),–
CC(=O)Nc1ccccc1OC(=O)N1CCOCC1,3.24% (inactive),–
CCCNC(=O)C(=O)Nc1cc2c3c(c1)CCC(=O)N3CCC2,4.33% (inactive),–
CC(=O)c1sc(NC(=O)CCN2C(=O)C3CC=CCC3C2=O)nc1-c1ccccc1 (stereo not given),0.639% (inactive),–
CC(=O)Nc1cc(C(=O)O)ccc1S(=O)(=O)c1ccc(Cl)cc1,-8.93% (inactive),–
CC(NC(=O)COC(=O)c1ccc2c(c1)OCO2)c1ccccc1 (stereo not given),2.55% (inactive),–
Cc1oc(-c2ccccc2)nc1Cn1c(SCc2cccc(C(F)(F)F)c2)nc2cccnc21,–,25.9 µM (active)
COC(=O)c1cccc(Cn2nnc3sc4c(c3c2=O)CCC(C(C)(C)C)C4)c1 (stereo not given),–,18.4 µM (active)
Cn1nc(-c2ccccc2)c(CSc2cccc(Cl)c2)c1Cl,–,18.4 µM (active)
COc1ccc(CCNC(=O)c2ccc(-n3c(C)cc4c3CCCC4)cc2)cc1OC,–,18.4 µM (active)
CCN(CC)C(=O)[C@H]1C[C@H](CC(=O)NCC23CC4CC(CC(C4)C2)C3)C(=O)N2CCc3c([nH]c4cc(CCC(=O)N(C)C)ccc34)[C@]12C,–,18.4 µM (active)
C/C(CC(=O)NC(C)(C)C)=N\NC(=O)c1ccco1,3.84% (inactive),–
COc1ccc(OCCCC(=O)Oc2ccc(OC)cc2)cc1,-13% (inactive),–
CC(=O)C[C@H](O)CC(=O)[C@@H]1OC(=O)[C@@H](C)C/C=C\Cc2ccccc21,-11.3% (inactive),–
Cc1ccc(C(=O)N/C(=C\c2cccs2)C(=O)NCCc2ccccn2)cc1C,-26.9% (inactive),–
Cc1cn([C@H]2C[C@H](O)[C@@H](CNC(=O)[C@H](N)Cc3cccnc3)O2)c(=O)[nH]c1=O,2.17% (inactive),–
Cc1cc(S(=O)(=O)N2CCOCC2)ccc1OCC(=O)N1CCOCC1,-12.2% (inactive),–
Cc1ccc(C)c2[nH]c(=O)c(CCNC(=O)c3cccs3)cc12,-24.4% (inactive),–
CCN(C(=O)CSc1nnc2ccccn12)C1CCS(=O)(=O)C1 (stereo not given),6.51% (inactive),–
Cc1cccc(NC(=O)COC(=O)c2ccccc2OCc2cccc(Br)c2)c1,–,22.4 µM (active)
CCOC(=O)N1CCN(Cc2nnc(-c3ccccc3Cl)o2)CC1,22.9% (inactive),–
Cc1cccc(NC(=O)c2cccc(C(=O)Nc3cccc(C)c3C)n2)c1C,-7.12% (inactive),–
CNS(=O)(=O)c1ccc(NC(=O)C2CC(=O)N(c3ccc(Cl)cc3)C2)cc1 (stereo not given),-25.9% (inactive),–
CC(=O)c1ccccc1OCc1ccc(C(=O)c2ccccc2)cc1,–,16.4 µM (active)

Compound,"activity change, negative = growth inhibition",Potency
CCOc1ccc(C(C)C)cc1S(=O)(=O)n1nc(C)cc1C,–,13 µM (active)
Cc1cccc2cc(CN(Cc3cccs3)C(c3nnnn3C3CCCC3)C(C)C)c(=O)[nH]c12 (stereo not given),-20.3% (inactive),–
CC(C)C(C)(C#N)NC(=O)CSc1nc2scc(-c3ccccc3)c2c(=O)[nH]1 (stereo not given),-17.6% (inactive),–
CCOCCOC(=O)C1=C(C)NC(=O)NC1c1ccc2c(c1)OCO2 (stereo not given),5.25% (inactive),–
Cc1nn(C)c(C)c1Sc1ccccc1N,-25.8% (inactive),–
O=C(Nc1nc2ccc(S(=O)(=O)N3CCCC3)cc2s1)C1CCCO1 (stereo not given),-18.9% (inactive),–
Cc1cc(Br)ccc1NC(=O)c1sc2ncn(CC(=O)N3CCN(c4ccccn4)CC3)c(=O)c2c1C,-15.7% (inactive),–
CCN(CC(=O)Nc1ccc(NC(C)=O)cc1)C(=O)C1CC(=O)N(c2ccc3c(c2)OCCO3)C1 (stereo not given),-28.8% (inactive),–
CCC(=O)Nc1ccc(C(=O)Nc2cccc(OC)c2)cc1,-22.8% (inactive),–
COc1ccc(C(=O)Nc2c(N)nc(SCC(=O)Nc3ccc(C(C)=O)cc3)[nH]c2=O)cc1,5.39% (inactive),–
Cc1c(Cl)cccc1NC(=O)C1CCCN(c2ncnc3onc(C)c23)C1 (stereo not given),–,6.51 µM (active)
COc1ccc(-c2nc(SCC(=O)N3CCCC3)n[nH]2)cc1,-14.3% (inactive),–
COc1cccc(-c2cc(NCCc3c[nH]c4ccc(OC)cc34)ncn2)c1,–,23.1 µM (active)
COc1ccc(C/C(C)=N/NC(=O)c2cc(C)oc2C)cc1,-17.1% (inactive),–
Cc1nnc(OCC(=O)NCCC2=CCCCC2)c2ccccc12,-11.7% (inactive),–
Cc1cccc(OCC(=O)NC2CC(C)(C)NC(C)(C)C2)c1,-16.6% (inactive),–
Cn1cnnc1Sc1ccc(CN2CCN(C3CCCC3)C(CCO)C2)o1 (stereo not given),4.43% (inactive),–
Cc1nc2sc(C)c(C)n2c(=O)c1S(=O)(=O)NCCc1ccc(Cl)cc1,-8.23% (inactive),–
Cc1ccc(SCc2c(C(=O)N/N=C/C3CC=CCC3)nnn2-c2nonc2N)cc1 (stereo not given),-24.7% (inactive),–
Cc1cccc(C(=O)Nc2nnc(Cc3c[nH]c4ccccc34)s2)c1,-23.7% (inactive),–
O=C(CNC(=O)c1cc2c(s1)CCC2)Nc1ccccc1Br,-25.6% (inactive),–
COC(=O)c1ccccc1NC(=O)c1ccc(COc2ccccc2Cl)o1,-23.7% (inactive),–
CC1(C(=O)OCC(=O)Nc2ncc(Cl)cc2Cl)CC1(Cl)Cl (stereo not given),-4.44% (inactive),–
Cc1noc(NS(=O)(=O)c2ccc(N/C=C/C(=O)c3ccccc3)cc2)c1C,-7.47% (inactive),–
O=C(CSc1cccc2cccnc12)N/N=C/c1cccnc1,–,4.11 µM (active)
Cc1cc(C)c(S(=O)(=O)c2ccc(F)cc2C)c(=O)[nH]1,2.94% (inactive),–
Cc1cc(OC(C)C(=O)NC2CC(C)(C)NC(C)(C)C2)c2c(C)cc(=O)oc2c1 (stereo not given),3.08% (inactive),–

Compound,"activity change, negative = growth inhibition",Potency
CC(=O)c1ccc(NC(=O)C2CCN(S(=O)(=O)c3c(C)noc3/C=C/c3ccc(C)cc3)CC2)cc1,-14.2% (inactive),–
CCN(CC)S(=O)(=O)c1ccc(Cl)c(C(=O)NC(C)C(c2cccs2)N2CCCC2)c1 (stereo not given),–,14.6 µM (active)
Cc1cc(=O)n(C)c(=O)n1CCCNc1ccccc1,-23.9% (inactive),–
Cn1c(CNC(=O)c2ccco2)nnc1SCC(=O)N1CCN(c2ccccc2)CC1,0.952% (inactive),–
CCC(=O)c1c[nH]c(C(=O)NCC2CCCO2)c1 (stereo not given),-0.0708% (inactive),–
CC(C)Cn1c(N2CCN(C(=O)/C=C/c3ccccc3)CC2)nc2ccccc21,–,9.2 µM (active)
CCC(=O)Nc1ccccc1-c1nc2ccccc2n(CC(=O)Nc2ccc(C)c(C)c2)c1=O,-29% (inactive),–
O=C(O)c1n[nH]nc1-c1ccccc1,0.0814% (inactive),–
CCn1c(CNc2ccc(OC)cc2)nnc1SCC(=O)c1ccc(OC)cc1,-21.5% (inactive),–
Cc1cc(N2CCN(Cc3ccc4c(c3)OCO4)CC2)n2ncnc2n1,-17.8% (inactive),–
O=C(O)C1C2CC2CN1C(=O)c1ccc(Cl)cc1Cl (stereo not given),-14.9% (inactive),–
COc1ccc(CCNC(=O)CSc2nnc3ccc(-c4ccncc4)nn23)cc1,3.54% (inactive),–
O=C(NCCCNC(=O)NC1CCCCC1)NC1CCCCC1,-15.5% (inactive),–
COC(=O)c1ccccc1C(=O)NCc1nc(N2CCCC2)c2cccc(C)c2n1,0.141% (inactive),–
CO[C@]1(NC(=O)CSC(F)F)C(=O)N2C(C(=O)O)=C(CSc3nnnn3CCO)CO[C@H]21,-3.78% (inactive),–
Cn1c(=O)c(=O)n(C)c2cc(S(=O)(=O)NCCN3CCN(c4ccccc4F)CC3)ccc21,-7.78% (inactive),–
CN(C)c1nc(-c2cccnc2)nc(-c2ccc(Cl)cc2)c1C#N,-26.8% (inactive),–
COc1ccc(C(=O)NC2CC2)cc1OC1CCN(Cc2cnn(C)c2)CC1,4.43% (inactive),–
CC(C)(C)n1ncc2c(=O)n(Cc3ccc(Cl)cc3)cnc21,–,23.1 µM (active)
Cc1c(NC(=O)c2coc(=O)c(Br)c2)c(=O)n(-c2ccccc2)n1C,–,4.11 µM (active)
COC(C[C@@H]1O[C@@H]1C(=O)[C@H](C)OCc1ccccc1)OC,-4.23% (inactive),–
CCc1ccc(NC(=O)CN2C(=O)CCSc3ccc(S(=O)(=O)N4CCCC4)cc32)cc1,-15.4% (inactive),–
COc1ccc(C2OCC3(CO2)SC(=O)NC3=O)cc1OC (stereo not given),-5.98% (inactive),–
CCCCn1c(N)c(N(CCC(C)C)C(=O)c2ccc([N+](=O)[O-])o2)c(=O)[nH]c1=O,-25.2% (inactive),–
